SMILES strings stand for the structures. Results filed as inconclusive are left out. Where a call stands in place of a potency, no number is given. Activity calls are given as the source filed them. Calls follow the shape of the dose curve; as a rule, active = well fitted curve in the direction sought with a large enough effect; inconclusive = small, poorly fitted or top-dose-only effect, or another doubt; inactive = no such curve, though single readings can be large; an effect the other way counts as inactive or inconclusive.

Experiment [1] relates to Zika virus NS2B-NS3 protease. As to the kind of experiment: Primary screen GU AMC qHTS for Zika virus inhibitors (AID 1347154). Also: nearly all actives have a fitted effect of over 70% in size. The procedure, abridged: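 Unlinked Zika NS2B hydrophilic domain–NS3 protease complex at 25 nM in 10 mM Tris-HCl pH 8.0, 0.01% Tween 20, with an AMC peptide substrate. Fluorescence change (340/450 nm) over 15 min at room temperature, normalized to controls, fitted to 4-parameter Hill.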
(Quantitative high-throughput screening tests each substance at several concentrations.)

The subject of experiment [2] is Zika virus NS2B-NS3 protease (unlinked complex). As to the kind of experiment: Primary screen GU Rhodamine qHTS for Zika virus inhibitors: Unlinked NS2B-NS3 protease assay (AID 1347159). Also: nearly all actives have a fitted effect of over 60% in size. Also: potency is read from the fitted curve at half-maximal effect. The essentials: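 Buffer 10 mM Tris-HCl pH 8.0, 0.01% Tween 20. Unlinked protease 25 nM; compound preincubation 15 min, RT, protected from light. Substrate Rhod110, 1.5 microM; ~15% conversion in 15 min.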

Take `Cc1c(NC(=O)OC[C@@H]2COCCN2)cn2ncnc(Nc3ccc4c(cnn4Cc4cccc(F)c4)c3)c12`: the Potency result in experiment [1] and in experiment [2] was “inactive” each time.
On to `CC(C)Nc1cc(C(F)(F)F)cc2nc(NC(=O)c3cccnc3)nn12`, for which the Potency entry in experiment [1] and in experiment [2] was “inactive” throughout.
Take `O=C(NCCS(=O)(=O)c1ccc(C(F)(F)F)cn1)c1ccc(Cl)cc1`: in experiment [1], the Potency entry was “inactive”.
Take `Clc1cccc(-n2nnnc2NCc2ccccc2Oc2ccccn2)c1Cl`: the Potency entry in experiment [1] and in experiment [2] was “inactive” in each case.
Consider `CN[C@H]1CCc2cc(OC)c(OC)c(OC)c2-c2ccc(OC)c(=O)cc21`, for which the Potency result in experiment [1] was “inactive”.
`CC1COC2(CCN(c3nc(=O)c4cc(C(F)(F)F)cc([N+](=O)[O-])c4s3)CC2)O1` (stereo not drawn): the Potency entry in experiment [1] and in experiment [2] was “inactive” in each case.
With `c1cc(-c2cnn3cc(-c4ccc(OCCN5CCCCC5)cc4)cnc23)ccn1`, the Potency entry in experiment [1] was “inactive”.
As to `COc1ccc(C(=O)CC2(O)C(=O)Nc3c(Cl)ccc(Cl)c32)cc1` (stereo not drawn), the Potency result in experiment [1] and in experiment [2] was “inactive” in each case.
On to `CC(C)c1noc(N2CCC(COc3ccc(-c4ccc(S(C)(=O)=O)cc4)nc3)CC2)n1`, for which the Potency result in experiment [1] and in experiment [2] was “inactive” throughout.
For `CN(C)c1nc(Cc2ccc(NC(=O)c3ccc4ccccc4c3)cc2)nc(Cl)c1CC(=O)O`, the Potency entry in experiment [1] is “inactive”. In addition, the Potency in experiment [2] is 28.2 µM (active).
Turning to `Nc1ccc(C(=O)c2cc3c(ccc4ccccc43)[nH]2)cc1`, in experiment [1], the Potency result is “inactive”.
For the compound `COc1cc2c(Oc3ccc4[nH]c(C)cc4c3F)ncnc2cc1OCCCN1CCCC1`, the Potency entry in experiment [1] and in experiment [2] was “inactive” in each case.
Consider `C[C@@H]1CN(CC(=O)Nc2ccc3c(c2)Cc2cccc(-c4cc(=O)cc(N5CCOCC5)o4)c2S3)C[C@H](C)O1`, for which, in experiment [1], the Potency result is “inactive”.
In the case of `CNc1nccc(-c2cccnc2Oc2cc(C(=O)Nc3cccc(C(F)(F)F)c3)ccc2C)n1`, the Potency result in experiment [1] and in experiment [2] was “inactive” throughout.

The values above are taken from PubChem BioAssay (NCATS).
